# Compound activity: PubChem, University of Kansas High Throughput Screening Laboratory
# The entries come from a sample that favours hits as a whole.
# Pf apPOL inh = Pf-apPOL inhibitors, biochemical, fluorescence | Recombinant Pf-apPOL, molecular beacon fluorescence, 1.5 h | inhibition, % at 10 µM | 0.25% of 210,000 active
# mHTT-CaM PPI inh = mutant huntingtin-calmodulin interaction inhibitors – biochemical, AlphaScreen, primary screen; P42858; AlphaScreen His-mHTT/GST-CaM binding, luminescence; inhibition, % at 15 µM; 3.6% of 190,000 active;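 further: 0% = both proteins with DMSO and 100% = one protein alone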
# The depositor's hits bear a star; i = inactive; nt = no result given; + = active, no number; ! = a repeat was not active. No stated cut-off is given here; in the data, active means inhibition above about 50%; inactive means the rest.
SMILES,Pf apPOL inh,mHTT-CaM PPI inh
Cn1cc(C(=O)N2CCCC2)cc(NC(=O)c2cc(Cl)ccc2Cl)c1=O,0,-2
CCOc1ccccc1Nc1cc(C)nc2c(C)cccc12,-2,-8
CCn1cnc2ccc(-c3noc(Cc4c[nH]c5ccccc45)n3)cc21,-5,99*
O=C(NCc1ccccn1)c1ccc2c(c1)NC(=O)C(N1CCCC1)S2 (centres undefined),-11,58*
COc1ccc(/C=C2\CCCC(C(=O)C(F)(F)F)=C2O)cc1,13,55*
O=C1CC(C(=O)N2CCc3ccccc3C2)CN1CCc1c[nH]c2ccc(Cl)cc12 (centres undefined),3,65*
CCOC(=O)Cn1cnc2c(-c3cccc(F)c3)csc2c1=O,-8,-9
CCOc1ccc2sc(C=NCc3ccc(F)cc3)c(O)c2c1,2,45
C=CCNC(=O)c1cnn(-c2ccccc2)c1NC(=O)c1ccccc1Br,-2,-4
COc1ccc(C2=C(O)c3ccccc3C(=O)C2=O)cc1,0,13
Cc1nn(C)c2c(=O)n(CC(=O)NCc3ccc(C(F)(F)F)cc3)ccc12,-2,-9
CCc1cccc(NC(=O)N2CCC(c3nc4ccncc4n3C(C)C)C2)c1 (centres undefined),-1,4
O=[N+]([O-])c1cc(C=Nc2c(-c3ccco3)nc3ccccn23)c(Cl)cc1Cl,6,23
CC1(C(=O)NCc2ccccc2)CCCN(C(=O)c2ccc(Br)o2)C1 (centres undefined),-1,-10
COc1ccc(C(=O)NC(c2ccc([N+](=O)[O-])cc2)c2cc(Cl)c3cccnc3c2O)cc1 (centres undefined),-12,14
CCC/C=C/c1ccc(CN2C(C)C(=O)N(Cc3cn(Cc4ccco4)nn3)CCS2(=O)=O)cc1 (centres undefined),-4,35
COc1cccc(C(=O)N2CCC(n3nc(-c4ccsc4)ccc3=O)CC2)c1,-2,100*
CN1C(=O)C2CCCCN2c2ccc(C(=O)NCc3cccc(F)c3)cc21 (centres undefined),-2,28
COc1ccc(-c2noc(-c3ccc([N+](=O)[O-])c(C)c3)n2)cc1,-15,2
CCCC1CCC2(CCCN2CCOC(=O)Nc2cccc(Cl)c2)CC1 (centres undefined),-7,95*
O=C(NC(Nc1ccc(Br)cc1)C(Cl)(Cl)Cl)c1cccc([N+](=O)[O-])c1 (centres undefined),-6,96*
CC1CCCC(C)N1CC(O)COC12CC3CC(CC(C3)C1)C2 (centres undefined),-14,-6
Cc1cc(C(=O)Nc2nc(-c3ccccn3)cs2)on1,-242,100*
S=c1sc2c(Cl)ncnc2n1-c1ccccc1,nt,83*
Cc1ccc2ccc(C(Nc3ccccn3)c3cccnc3)c(O)c2n1 (centres undefined),-6,73*
SMILES,Pf apPOL inh,mHTT-CaM PPI inh
CCOc1ccc(N=c2scc(-c3ccc(Br)cc3)n2CCO)cc1,-4,19
O=C1NC(c2ccccc2)=NC1=Cc1ccccc1,3,nt
O=C1CN(C(=O)C2CCCCC2)CCN1Cc1ccccc1,2,0
O=C(O)[C@H]1CC=C[C@H]2CCN(Cc3ccc(Cl)c(Cl)c3)C(=O)[C@@H]12,-8,35
CSc1nnc(NC(=O)c2cccc(F)c2)s1,-2,-6
COc1cc(OC)c(C2C(C#N)=C(N)Oc3n[nH]c(-c4ccccc4)c32)cc1OC (centres undefined),-5,19
c1ccc(C2=NNC(c3ccccc3)=NN2)cc1,99*!,24
Cc1nc(-c2cnccn2)nc2c1CCC(=O)N2Cc1ccncc1,59*,60*
Cc1cccc(N2CCN(C(=O)c3cn4c(n3)CCCC4)CC2)c1C,0,54*
CC(C)CC(=O)N1CCCC1c1nc2cc(-c3ccc(N(C)C)cc3)ccc2o1 (centres undefined),-7,87*
Cc1ccc(NC(=O)N2CCCC(CCC(=O)N3CCC(Cc4ccccc4)CC3)C2)cc1 (centres undefined),-8,54*
COc1ccc(N2CC(CNS(=O)(=O)c3ccc4c(c3)CCCC4)CC2=O)cc1 (centres undefined),-6,14
O=c1c(C=NCCN2CCOCC2)c(C(F)(F)F)[nH]n1-c1nc2ccccc2s1,3,4
CCOc1c(Br)cc(C2Nc3ccc([N+](=O)[O-])cc3C3C=CCC32)cc1OC (centres undefined),-5,58*
CCSc1nnc2c(n1)OC(c1ccccn1)Nc1ccccc1-2 (centres undefined),93*,3
CCN1C(=O)C(C)(C(=O)NCc2ccc(OC)c(OC)c2)Oc2cccnc21 (centres undefined),-5,-8
Cc1cccc(NS(=O)(=O)c2cc3c(s2)CCN(C(=O)C2CC2)C3)c1C,-1,0
COc1ccc(NC(=O)C2CC(=O)N(CCc3c[nH]c4ccc(OC)cc34)C2)cc1 (centres undefined),10,36
Cc1cc(C)c(C#N)c(-n2nnc3ccccc32)n1,5,-3
CCNC(=O)N1CCCC(c2cccc(C(=O)NCc3ccc(N(C)C)cc3)c2)C1 (centres undefined),-4,54*
COc1ccc(C(=O)Cc2cc(OC)c(OC)cc2Br)cc1OC,-4,-1
Cc1cccc(OCC(=O)N2CCc3c(c(-c4nc(-c5ccc(F)cc5)no4)nn3C)C2)c1,-7,-2
Cn1nc(COCc2ccccc2)c2c1CCN(S(=O)(=O)c1ccccc1)C2,0,27
O=C(NCc1cccs1)c1cc2n(n1)C(C(F)(F)F)CC(c1ccccc1)N2 (centres undefined),0,8
O=[N+]([O-])c1ccccc1C1Oc2ccccc2C2CC(c3cccs3)=NN21 (centres undefined),-7,20
SMILES,Pf apPOL inh,mHTT-CaM PPI inh
Cc1ccc(-c2n[nH]c3c2CN(C(=O)NCc2ccco2)CC3)cc1,-1,64*
O=C(NCCO)/C(=C\c1ccc2c(c1)OCO2)NC(=O)c1ccc(Br)cc1,2,0
CC(C)(C)CC(=O)N1CCN(Cc2noc(-c3cccc(F)c3)n2)CC1,-3,-1
NC(=O)c1sc2sc(C(N)=O)c(N)c2c1N,nt,-2
Cc1ccccc1OCC(=O)N1N=C(c2ccc(Cl)cc2)CC1(O)C(F)(F)F (centres undefined),4,96*
O=C1CCCC2=C1C(c1cccnc1)Nc1ccc(C(=O)c3ccccc3)cc1N2 (centres undefined),-2,10
O=[N+]([O-])c1ccc(NN=Cc2cc(Cl)cc(Cl)c2)nc1,9,nt
COc1ccc(CN2CCc3c([nH]c4ccccc34)C2)cc1C,-3,36
O=C(O)c1ccc2c(c1)C1C=CCC1C(c1ccccc1Br)N2 (centres undefined),-1,23
c1ccc(Cn2cnnc2C2CCCN(Cc3ccncc3)C2)cc1 (centres undefined),-5,-4
O=c1[nH]c2ccc(F)cc2c(=O)c2ccccc12,nt,-6
CCCN1C(=O)Cc2cc(C(=O)N(C)C)ccc21,-5,-4
CCOC(=O)c1ccc(NC(=O)N2CCc3nc[nH]c3C2)cc1,-4,4
COc1ccc(Cl)cc1NC(=O)c1c(NCc2ccccn2)sc2c1CCCC2,-17,75*
CS(C)=C1C(=O)NC(=O)N(c2ccccc2F)C1=O,-4,-5
O=C1CSC(c2ccc(F)cc2)N1Cc1ccccc1 (centres undefined),0,-5
O=c1[nH]c2c(s1)C(c1ccc(O)cc1)C1C3CCC(C3)C1S2 (centres undefined),-5,63*
Cc1cc(C)cc(C(=O)N2CCCC(C(=O)Nc3ccc(F)cc3)C2)c1 (centres undefined),2,0
